Results as given in PubChem BioAssay (Tox21).
Unmarked numbers belong to inactive results. Where a call stands in place of a potency, no number is given. Calls of active or inactive are those of the source. Calls come from the whole dose curve; as a rule, active = well fitted curve in the direction sought with a large enough effect in the repeat runs; inconclusive = weak or mixed curves; inactive = flat fitted curve, though single readings scatter.

Test: qHTS assay to test for compound auto fluorescence at 535 nm (green) in HepG2 cells (AID 720675)
Details: green autofluorescence 485/535 nm, 1 h; series mostly up to 91.3 µM
From the text: National Center for Advancing Translational Sciences [NCATS]
NIH Chemical Genomics Center [NCGC]
U.S. Environmental Protection Agency [EPA]
National Institutes of Environmental Health Sciences [NIEHS]
National Toxicology Program [NTP]
U.S. Food and Drug Administration [FDA]
Compound auto fluorescence often interferes with screening of the compound library against various biological targets and signaling pathways. Some of these compounds may have fluorophoric properties. Such properties may interfere with the assay outputs resulting in false positives and/or negatives. To decrease such complications and ensure the compound activities are relevant in terms of biological response, the Tox21 10K compound library was screened for auto fluorescence.
From the fluorophores used as reporter signals in our screening assays, the auto fluorescence equivalencies of compounds against three fluorophores have been evaluated: Triamterene, Fluorescein and Rose Bengal sodium for blue, green and red fluorescence, respectively. The fluorescence intensities were measured using Excitation/Emission wavelengths at 405/460nm, 485/535nm and 540/590nm for blue, green and red labels, respectively. This assay includes the green fluorescence data.
Tox21 Assay Protocol Summary:
2,000 HepG2 cells in 5 uL of culture medium (MEM containing 10% FBS) per well were dispensed into black wall/clear bottom 1536-well plates using a Multidrop Combi Dispenser (ThermoFisher Scientific, Waltham, MA). The assay plates were incubated overnight at 37 C to allow cell attachment to the well bottom, followed by the transfer of 23 nL compound or DMSO vehicle by a pintool work station (Kalypsys , San Diego, CA). After the assay plates were incubated for 1 hr at 37 C and 5% CO2, fluorescence intensities in the assay plates were measured by an Envision (PerkinElmer, Shelton, CT) plate reader using three labels for measuring blue, green and red fluorescence at […] 460, 535 and 590 nm respectively.

Compound | Potency | fluorescence, % of fluorescein control
CCOC(=O)N1CCC(=C2c3ccc(Cl)cc3CCc3cccnc32)CC1 | inactive | –
Oc1ccc(-c2ccccc2)c(Cl)c1 | inactive | –
C[C@@H]1CC[C@H]2C(C)(C)[C@H]3C[C@@]12CC[C@@]3(C)O | inactive | –
CC(=O)OC(OC(C)=O)c1ccc([N+](=O)[O-])o1 | inactive | –
NCCCC(O)(P(=O)(O)O)P(=O)(O)O | inactive | –
[O]=[Zr] | inactive | –
CN1[C@@H]2CC[C@@H]1CC(OC(=O)C(CO)c1ccccc1)C2 (stereo not given in full) | inactive | –
Clc1ccccc1CN1CCc2sccc2C1 | inactive | –
NC(=O)C(=O)N/N=C/c1ccc([N+](=O)[O-])o1 | inactive | –
COC(=O)CC(C)CCC=C(C)C (stereo not given) | inactive | –
Clc1ccc(C(c2ccccc2Cl)C(Cl)Cl)cc1 (stereo not given) | inactive | –
CN1[C@@H]2CC[C@H]1CC(OC(=O)C(CO)c1ccccc1)C2 (stereo not given in full) | inactive | –
CCCCCCCC/C=C\CCCCCCCC(=O)N(C)CC(=O)O | inactive | –
C[C@H]1O[C@@H](O[C@H]2[C@@H](O)C[C@H](O[C@H]3[C@@H](O)C[C@H](O[C@H]4CC[C@@]5(C)[C@H](CC[C@@H]6[C@@H]5C[C@@H](O)[C@]5(C)[C@@H](C7=CC(=O)OC7)CC[C@]65O)C4)O[C@@H]3C)O[C@@H]2C)C[C@H](O)[C@@H]1O | inactive | –
CCCCOc1ccc(C(=O)CCN2CCCCC2)cc1 | – | 0.0117% [at 18.6 µM]
CC(C)(c1cc(Br)c(O)c(Br)c1)c1cc(Br)c(O)c(Br)c1 | inactive | –
c1cc2c3c(c1)ccc1cccc(c13)C2 | inactive | –
S=C(SSSSSSC(=S)N1CCCCC1)N1CCCCC1 | – | -0.0182% [at 18.6 µM]
C=C(C)C(=O)OCCC[Si](Cl)(Cl)Cl | inactive | –
CCN(CC)CCOC(=O)C1(C2CCCCC2)CCCCC1 | inactive | –

Compound | Potency | fluorescence, % of fluorescein control
C/C=C/C(=O)Oc1c(CCCCCC(C)C)cc([N+](=O)[O-])cc1[N+](=O)[O-] | inactive | –
O=C1NCN(c2ccccc2)C12CCN(CCCC(c1ccc(F)cc1)c1ccc(F)cc1)CC2 | inactive | –
CNCC[C@H](Oc1cccc2ccccc12)c1cccs1 | inactive | –
CN(C)c1ccc(N=NS(=O)(=O)O)cc1 | inactive | –
COC(=O)[C@]1(C)CCC[C@@]2(C)[C@H]1CC=C1C=C(C(C)C)CC[C@@H]12 | inactive | –
C=C(c1ccc(C(=O)O)cc1)c1cc2c(cc1C)C(C)(C)CCC2(C)C | inactive | –
O=C(O)c1cccc(Cl)n1 | inactive | –
C1CC(COCC2CO2)CCC1COCC1CO1 (stereo not given) | inactive | –
CNC(=O)c1cc(Oc2ccc(NC(=O)Nc3ccc(Cl)c(C(F)(F)F)c3)cc2)ccn1 | inactive | –
COC(=O)NCCC[Si](OC)(OC)OC | inactive | –
O=C1c2c(O)ccc([N+](=O)[O-])c2C(=O)c2c([N+](=O)[O-])ccc(O)c21 | inactive | –
Cc1nc(Nc2ncc(C(=O)Nc3c(C)cccc3Cl)s2)cc(N2CCN(CCO)CC2)n1 | inactive | –
O=Nc1ccc(NO)cc1 | inactive | –
C[C@@]12C(=O)OC(=O)[C@]1(C)C1CCC2O1 | – | -0.0054% [at 18.6 µM]
C=C[C@](C)(O)CC[C@@H]1[C@@]2(C)CCCC(C)(C)[C@@H]2CC[C@@]1(C)O | inactive | –
O[C@@H](c1cc(C(F)(F)F)nc2c(C(F)(F)F)cccc12)[C@H]1CCCCN1 | inactive | –
CCCCCCCCCCCCCCCC | inactive | –
C=CC(=O)OCCC#N | inactive | –
CC(O)C#CC(C)O (stereo not given) | inactive | –
CCCCN(CCCC)CCC(O)c1cc2c(Cl)cc(Cl)cc2c2cc(C(F)(F)F)ccc12 (stereo not given) | – | 0.0229% [at 18.6 µM]
